This is a sample that favours compounds with a hit; in the whole collection about 2.6% have one here.
Rce1 inh = yeast Rce1p protease inhibitors, primary screen, biochemical, fluorescence, cell-free homogeneous. yeast membranes, quenched prenylated peptide cleavage fluorescence. AID 2563, 2010. calls only. 290,000 compounds, 0.27% hits;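 active = fall in fluorescence gain of 50% or more versus controls, with final raw signal at or below 3038400; inconclusive = same 50% fall but final raw signal above 3038400; inactive = fall in fluorescence gain under 50%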;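 note: plate controls were neutral control wells for no effect and wells lacking membranes for full effect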
Platelet DG rel = inhibitors of platelet dense granule secretion, primary screen, cell-based, MLPCN, human platelets | human platelet-rich plasma, SFLLRN dense granule ATP release, luminescence | inhibition, %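 (compounds screened at 7.5 µM in platelet-rich plasma)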 | 300,000 compounds, 0.22% hits | AID 1663, 2009;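 active = mean replicate score, as percent of positive control, at or above 50; inconclusive = mean below 50 but at least one replicate at or above 50; inactive = mean and every replicate below 50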
M18AAP inhibitor = PfM18AAP inhibitors, malaria aminopeptidase, primary screen, biochemical, QFRET, recombinant enzyme; M18 aspartyl aminopeptidase (Plasmodium falciparum 3D7); H-Glu-NHMec fluorogenic cleavage; inhibition, % at 7.35 µM; 290,000 compounds, 1.2% hits; AID 1822, 2009;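 active = inhibition above the campaign mean inhibition over all tested compounds plus 3 SD, cut at about 28% in these data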;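 note: 0% = plate median of test compound wells and 100% = 2 mM ZnCl2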
ABHD5-PLIN5 inh = ABHD5-PLIN5 interaction inhibitors, primary screen, cell lysate, split luciferase complementation, luminescence | AID 602281, 2012 | Perilipin-5 (Homo sapiens) + 1-acylglycerol-3-phosphate O-acyltransferase ABHD5 (Homo … | Split G. princeps luciferase complementation, 4 h | 360,000 compounds, 0.78% hits | inhibition, % at 4 µM;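 active = inhibition above the mean inhibition across every tested compound plus 3 SD, cut at about 22% in these data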;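 note: 0% = DMSO only wells and the 100% control is not disclosed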
Target sequence (Q00G26 whole entry, looked up): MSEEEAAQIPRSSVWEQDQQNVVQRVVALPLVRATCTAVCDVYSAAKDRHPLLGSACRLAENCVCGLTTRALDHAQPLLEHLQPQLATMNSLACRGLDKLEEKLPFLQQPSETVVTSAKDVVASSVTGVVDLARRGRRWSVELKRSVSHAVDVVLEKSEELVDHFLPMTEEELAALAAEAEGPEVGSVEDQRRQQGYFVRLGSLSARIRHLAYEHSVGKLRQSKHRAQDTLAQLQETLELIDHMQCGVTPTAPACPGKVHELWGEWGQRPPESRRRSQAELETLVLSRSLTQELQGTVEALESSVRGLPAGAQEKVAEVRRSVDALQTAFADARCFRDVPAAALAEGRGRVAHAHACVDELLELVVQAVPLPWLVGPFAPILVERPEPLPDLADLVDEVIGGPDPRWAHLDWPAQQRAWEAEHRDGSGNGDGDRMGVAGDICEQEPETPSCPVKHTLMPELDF
Target sequence (Q8WTS1 whole entry, looked up): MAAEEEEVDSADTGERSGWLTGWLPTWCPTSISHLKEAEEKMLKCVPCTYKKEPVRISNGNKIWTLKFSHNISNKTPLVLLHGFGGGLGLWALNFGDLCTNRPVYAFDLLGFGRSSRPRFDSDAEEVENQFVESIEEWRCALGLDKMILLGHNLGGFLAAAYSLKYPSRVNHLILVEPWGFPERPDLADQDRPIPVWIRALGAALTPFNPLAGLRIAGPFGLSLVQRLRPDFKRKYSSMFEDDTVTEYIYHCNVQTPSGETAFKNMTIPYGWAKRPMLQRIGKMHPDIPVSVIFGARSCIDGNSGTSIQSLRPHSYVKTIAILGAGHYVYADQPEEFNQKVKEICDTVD
Exocytosis inh = LAMP-1 surface exposure blockers, TALL-104 cells – cell-based, flow cytometry, MLPCN library, primary screen; TALL-104 LAMP-1 surface exposure; cells stimulated with thapsigargin and PMA; inhibition, % at 10 µM; 360,000 compounds, 0.66% hits; AID 651702, 2012;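 active = inhibition above about 55%, limit read from the data; inconclusive = no clear call, values can overlap the other calls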
* hit, by the source's call; i = inactive; ? = inconclusive; . = no result shown; + = active, no number.

SMILES	Rce1 inh	Platelet DG rel	M18AAP inhibitor	ABHD5-PLIN5 inh	Exocytosis inh
COc1cccc(NC(=O)c2ccc3c(c2)OCO3)c1	.	12	-13	-4	1
Cc1ccc(S(C)(=O)=NC(=O)NC(=O)c2c(Cl)cccc2Cl)cc1 (configuration not stated)	i	7	-4	-2	-11
C=CCn1c(SCC(=O)NCC2CCCO2)nc2scc(-c3ccc(OC)cc3)c2c1=O (configuration not stated)	i	-11	-9	-2	1
N#Cc1c(N2CCN(C(=O)c3ccccc3)CC2)nc(-c2ccccc2)c2c1CCCC2	+	3	-2	0	-4
Cc1ccc(-c2cc(-c3ccccc3)c(C#N)c(Br)n2)cc1	+	-4	1	1	2
COc1ccc(-c2cc(C(F)(F)F)nc(SCC(=O)NCc3cnn(C)c3C)n2)cc1OC	+	17	1	-6	5
Cc1ccc(/C=C/C(=O)O)cc1S(=O)(=O)N1CCCCC1	i	65*	1	2	-2
CCOc1cc(C(c2c(C)[nH][nH]c2=O)c2c(C)[nH][nH]c2=O)cc(Cl)c1O	i	1	32*	-11	-5
COc1ccc(OC)c(/C=N/c2c(-c3ccc(O)c(OC)c3)nc3ccccn23)c1	+	0	18	3	0
COc1cccc(/C=N/NC(=O)c2nnn(-c3nonc3N)c2C(C)C)c1OCc1ccc(F)cc1	+	-7	-5	-4	-2
Cc1nc2ccc(NC(=O)c3ccc(C)c(S(=O)(=O)N4CCOCC4)c3)cc2s1	.	.	.	2	3
Cc1ccc(C(=O)Nc2ccc(N3CCOCC3)nc2N2CCOCC2)cc1	.	-1	28*	-5	12
O=C(Nc1cc(Cl)cc(Cl)c1)c1coc(=O)c(Br)c1	+	-29	6	-4	8
S=c1[nH]c(-c2ccccc2)cn1/N=C/c1ccc(Br)cc1	.	-10	19	-1	2
Cc1ccc(C)c(N2CCN(S(=O)(=O)c3ccc4c(c3)OCCO4)CC2)c1	i	57*	7	-4	-2
Cc1cc(Cl)c2oc(C(=O)N(C)C3CCOC3)c(C)c2c1 (configuration not stated)	i	7	3	4	-1
COc1ccc2c(c1)c[n+](C)c1c3cc(OC)c(OC)cc3ccc21	.	.	.	22*	-3
CCN1/C(=C/c2ccc3cc(C)ccc3[n+]2CC)Sc2cc(C)c(C)cc21	.	.	1	12	57*
CC(C)CN(C(=O)COc1ccc([N+](=O)[O-])cc1)c1c(N)n(CC(C)C)c(=O)[nH]c1=O	.	.	.	-3	0
Cc1ccn2c(Nc3ccc4c(c3)OCO4)c(-c3ccc(O)cc3)nc2c1	i	0	31*	2	11
COc1cc(OC)cc(-c2c(C#Cc3ccsc3)c3cc(-c4ccc(C(N)=O)cc4)ccc3n2C)c1	.	.	.	-5	94*
CC(=O)Oc1ccc(/C=C2\N=C(C3CCCCC3)OC2=O)cc1	i	-3	-2	4	40
CCOC(=O)c1c(C)[nH]c(C(=O)C(C)OC(=O)c2oc3ccccc3c2COC)c1C (configuration not stated)	i	73*	-2	-9	0
COc1cccc(C(NC(C)=O)c2nc(-c3cccc(O)c3)cs2)c1 (configuration not stated)	.	.	.	-8	-4
O=C(Nc1ccccc1Oc1ccsc1C(=O)O)c1ccccc1	i	-2	-4	4	-7
SMILES	Rce1 inh	Platelet DG rel	M18AAP inhibitor	ABHD5-PLIN5 inh	Exocytosis inh
Cc1ccc(C(=O)N/C(=C\c2ccc(-c3ccccc3[N+](=O)[O-])o2)C(=O)NCCCN2CCOCC2)cc1	i	11	23	-8	91*
CCC(=O)N(Cc1cc(=O)[nH]c2ccccc12)c1ccccc1C	i	2	5	4	-1
O=c1[nH]c2cc3c(cc2cc1CN(Cc1cccs1)Cc1nnnn1Cc1ccco1)OCCO3	i	-3	31*	11	2
O=[N+]([O-])c1ccc(NN=Cc2ccccc2)nc1	.	.	.	2	-4
CCC1CCCCN1C(=O)CSc1nnc(CNC(=O)COc2ccc(Cl)cc2)o1 (configuration not stated)	i	-16	3	-3	3
O=S(=O)(c1c(Cl)sc(Cl)c1Br)N1CCCC1	i	-13	2	-2	-4
O=C(NN=C1CCCC1)c1ccc(O)cc1O	i	-8	31*	3	0
N=c1n(CC(=O)c2ccc([N+](=O)[O-])cc2)c2ccccc2n1Cc1ccccc1	i	-2	11	-1	76*
NC1=NC(=O)/C(=C/c2ccc(Cl)cc2Cl)S1	i	1	-6	3	-4
O=C(/C=C/c1ccc2ccccc2c1)c1ccoc1	i	0	8	25*	8
